From PubChem BioAssay (EPA / NIEHS)
Inconclusive results are not listed. Calls of active or inactive are those of the source. How the source made its calls, unless noted: active means hit-call score of the fitted dose curve at least 0.9, where 1 is the maximum; inactive means score below 0.9.

Legend:
[1] = BSK_BT_PBMCCytotoxicity: PBMC Cytotoxicity Assessment in the BioMAP Diversity Plus: BT Assay (AID 2284225); details: primary human B cells with PBMC;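 further: PBMC viability measured by Alamar Blue dye reduction fluorescence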
Method in brief: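 75,000 cells/well; cpd 1 h → SEB + TSST-1 (20 ng/mL final each) → 90 h → Alamar Blue 6 h → fluor. 546/580 nm. DMSO = neg. control/baseline.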

[2] = read-out: Secreted IgG (sIgG), gene 3500; test: BSK_BT_sIgG: BioMAP Diversity Plus: BT Assay for Secreted IgG (sIgG) Biomarker Activity (AID 2284226); details: primary human B cells with PBMC
Method in brief: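 Secreted IgG from a human primary B cell–PBMC co-culture was measured by ELISA 24 hours after dosing, with DMSO defining baseline activity.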

[3] = BSK_BT_Bcell_Proliferation: Viability Assessment in the BioMAP Diversity Plus: BT Assay for B cell Proliferation (AID 2284227); details: primary human B cells with PBMC
Method in brief: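 Using a human primary B cell–PBMC co-culture, the assay measures total protein by sulforhodamine B absorbance as a gauge of proliferation after 72 h. Analysis followed the positive fitting direction with DMSO as baseline.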

[4] = read-out: Interleukin 6 (IL6), IL6 (gene 3569); test: BSK_BT_xIL6: BioMAP Diversity Plus: BT Assay for Interleukin 6 (IL6) Biomarker Activity (AID 2284228); details: primary human B cells with PBMC
Method in brief: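 IL-6 secretion measured (Luminex xMAP) in human primary B cell + PBMC co-culture at 24 h of chemical exposure; DMSO served as negative control and activity baseline, with curves fitted for increase.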

[5] = read-out: Interleukin 17A (IL17A), IL17A (gene 3605); test: BSK_BT_xIL17A: BioMAP Diversity Plus: BT Assay for Interleukin 17A (IL17A) Biomarker Activity (AID 2284229); details: primary human B cells with PBMC
Method in brief: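 Human primary B cells plus PBMC, treated 24 h with chemicals; supernatant IL-17A quantified on Luminex xMAP beads. Gain of signal over DMSO control scored as activity.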

[6] = read-out: Tumor necrosis factor (Homo sapiens) (UniProt P01375); test: BSK_BT_xTNFa: BioMAP Diversity Plus: BT Assay for Tumor necrosis factor alpha (TNF-alpha) Biomarker Activity (AID 2284230); details: primary human B cells with PBMC
Method in brief: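 Endpoint derived in the positive direction versus DMSO vehicle. Cells: B cells together with PBMC, exposed 24 h before TNF-alpha in the medium was read on the Luminex xMAP platform.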

[7] = read-out: Vascular cell adhesion molecule 1 (VCAM1), VCAM1 (gene 7412); test: BSK_MyoF_VCAM1: BioMAP Diversity Plus: MyoF Assay for Vascular cell adhesion molecule 1 (VCAM1) Biomarker Activity (AID 2284231); details: primary human lung fibroblasts
Method in brief: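 VCAM-1 levels, lung fibroblasts, ELISA, 24 h exposure, increase scored relative to DMSO.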

[8] = read-out: Collagen I, COL1A1 (gene 1277); test: BSK_MyoF_CollagenI: BioMAP Diversity Plus: MyoF Assay for Collagen I Biomarker Activity (AID 2284238); details: primary human lung fibroblasts
Method in brief: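 Measured by ELISA: Collagen I from human lung fibroblasts 24 h after compound addition, analysed for signal gain with DMSO as baseline; overt toxicity read from SRB staining of parallel cultures at the same time.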

[9] = read-out: Collagen III, COL3A1 (gene 1281); test: BSK_MyoF_CollagenIII: BioMAP Diversity Plus: MyoF Assay for Collagen III Biomarker Activity (AID 2284239); details: primary human lung fibroblasts
Method in brief: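 Multiplexed cell assay in lung fibroblasts, harvested at 24 h post-dose. Collagen III detected by ELISA, with positive-direction fitting relative to DMSO vehicle.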

[10] = read-out: Interleukin 17F (IL17F), IL17F (gene 112744); test: BSK_BT_xIL17F: BioMAP Diversity Plus: BT Assay for Interleukin 17F (IL17F) Biomarker Activity (AID 2284243); details: primary human B cells with PBMC
Method in brief: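 Luminex readout of IL-17F secretion, 24 h; cells: human B cells with PBMC; positive-direction analysis, DMSO control.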

[11] = read-out: Actin alpha 1 (ACTA1), ACTA1 (gene 58); test: BSK_MyoF_ACTA1: BioMAP Diversity Plus: MyoF Assay for Actin alpha 1 (ACTA1) Biomarker Activity (AID 2284244); details: primary human lung fibroblasts
Method in brief: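 Measured by ELISA: alpha-smooth muscle actin in human primary lung fibroblasts 24 h after dosing, with DMSO as baseline and upward signal change as the fitted direction.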

[12] = CCTE_Mundy_HCI_Cortical_Synap_Neur_Matur_CellBodySpotCount: CCTE's Synaptogenesis and Neurite Maturation Assay in rat cortical cells for Cell Body Spot Count, Mundy Lab (AID 2284223)
Method in brief: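 Chemicals were applied to AraC-treated rat primary cortical cells at DIV 7 and measured at DIV 12. Fixed cells were labelled for MAP2, synaptophysin and nuclei, and high-content imaging gave cell body synaptophysin spot counts per neuron relative to DMSO.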

[13] = CCTE_Mundy_HCI_Cortical_NOG_NeuronCount: CCTE's Neurite Outgrowth Assay in rat cortical cells for Neuron Count, Mundy Lab (AID 2284236; active means hit-call score of the fitted dose curve at least 0.9, where 1 is the maximum;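 further: neurons counted by imaging betaIII-tubulin and Hoechst stained cortical cells; cells exposed to compound for about 48 hours before fixation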)
Method in brief: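 Read-out: neuron number by high-content imaging of betaIII-tubulin (Alexa Fluor-488) and Hoechst-labelled rat primary cortical cells.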

[14] = CCTE_Mundy_HCI_Cortical_NOG_BPCount: CCTE's Neurite Outgrowth Assay in rat cortical cells for Branch Point Count, Mundy Lab (AID 2284237);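 on AC50: branch points counted about two days after chemical exposure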
Method in brief: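 Measured 50.33 h after dosing, this morphology endpoint uses rat primary cortical cultures labelled for betaIII-tubulin. Branch points are quantified by high-content imaging, with DMSO as negative control and baseline.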

[15] = CCTE_Mundy_HCI_hNP1_Casp3_7: CCTE's Caspase-Glo 3/7 Assay in human neuroprogenitor cells for Apoptosis, Mundy Lab (AID 2284240)
Method in brief: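 Neuroepithelial-lineage stem cells from WA09 embryonic cells were treated with chemicals after 40–44 h of culture. Twenty-four hours later, caspase-3/7 activation was detected luminescently after a 30 min room-temperature reagent step, with DMSO as baseline.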

[16] = CCTE_Mundy_HCI_hNP1_CellTiter: CCTE's Cell Titer-Glo 2 Assay in human neuroprogenitor cells for Viability, Mundy Lab (AID 2284241; active means hit-call score of the fitted dose curve at least 0.9, where 1 is the maximum;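 on AC50: a hit is a drop in ATP luminescence versus DMSO meaning reduced viability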)
Method in brief: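 Measures ATP content in human neural progenitors derived from WA09 embryonic cells. Read-out at 26.5 hours after dosing, with DMSO serving as the negative control and baseline.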

[17] = CCTE_Mundy_HCI_Cortical_Synap_Neur_Matur_NeuronCount: CCTE's Synaptogenesis and Neurite Maturation Assay in rat cortical cells for Neuron Count, Mundy Lab (AID 2284242; active means hit-call score of the fitted dose curve at least 0.9, where 1 is the maximum;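 further: neuron number from Hoechst nuclei and MAP2 staining by high-content imaging; hits reduce neuron count versus DMSO baseline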)
Method in brief: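 Imaging-based neuron count in rat cortical cultures after chemical exposure from DIV 7 to DIV 12, with AraC added at DIV 5. Activity is fitted relative to DMSO.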

[18] = CCTE_Mundy_HCI_hNP1_Pro_ResponderAvgInten: CCTE's Proliferation Assay in human neuroprogenitor cells, Mundy Lab (AID 2284224; active means hit-call score of the fitted dose curve at least 0.9, where 1 is the maximum;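 further: human neural progenitor cells hNP1 derived from WA09 embryonic stem cells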)
Method in brief: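 Human neuroprogenitors (hNP1, WA09 lineage) receive test chemical after 40 to 44 hours of attachment. A four-hour BrdU pulse begins twenty hours later, followed by fixation and high content imaging; signal is referenced to DMSO controls.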

[19] = UKN2_HCS_IMR90_cell_viability: Viability Assessment in the University of Konstanz (UKN) Leist Lab Neural Crest Cell Migration Assay in human induced IMR90 Pluripotent Stem Cells (UKN2) (AID 2284233);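 further: viability of neural crest cells differentiated from IMR90 iPSC measured by calcein-AM fluorescence imaging; cells exposed to compound for 24 h after a 24 h migration phase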
Method in brief: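 iPSC-derived (IMR90) neural crest cells seeded around silicone stoppers on PLO/laminin/fibronectin; after 24 h migration in N2-S with EGF/FGF, chemical added for 24 h. Calcein-AM/Hoechst stained 30 min, high-content imaged; bidirectional fit versus DMSO.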

[20] = UKN4_HCS_LUHMES_cell_viability: Viability Assessment in the University of Konstanz (UKN) Leist Lab Neurite Outgrowth Assay in human LUHMES cells (UKN4) (AID 2284232)
Method in brief: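 Human dopaminergic-model LUHMES neurons were exposed to chemicals for 24 h after a 2-day differentiation. Viability was scored by imaging Hoechst H-33342 staining, with activity fitted in both directions relative to DMSO controls.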

Measured: AC50

Chain of Tumor necrosis factor (Homo sapiens) (P01375 whole entry, looked up): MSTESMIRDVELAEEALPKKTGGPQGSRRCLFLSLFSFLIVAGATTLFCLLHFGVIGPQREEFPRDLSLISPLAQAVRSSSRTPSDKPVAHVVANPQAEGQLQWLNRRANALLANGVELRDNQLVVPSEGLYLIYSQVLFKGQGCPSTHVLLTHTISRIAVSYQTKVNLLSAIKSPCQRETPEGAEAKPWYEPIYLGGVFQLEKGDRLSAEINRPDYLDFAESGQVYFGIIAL

CCCCN(CCCC)C(=S)[S-].CCCCN(CCCC)C(=S)[S-].[Ni+2]
active: [2] 2.66 µM
inactive: [1] | [3] | [4] | [5] | [6] | [7] | [8] | [9] | [10] | [11]

O=[N+]([O-])c1cccc2ccccc12
inactive: [1] | [2] | [3] | [4] | [5] | [6] | [7] | [8] | [9] | [10] | [11]

NC(=O)c1ccc(N)nc1
active: [14] 11.4 µM | [17] 7.58 µM
inactive: [12] | [13] | [15] | [16]

Cc1ccccc1OP(=O)(Oc1ccccc1C)Oc1ccccc1C
active: [12] 4.04 µM | [18] 25.8 µM | [2] 13.9 µM | [3] 34.4 µM | [4] 20 µM | [5] 24.7 µM | [6] 31 µM | [7] 11.4 µM | [19] 8.46 µM | [13] 24.1 µM | [14] 18 µM | [8] 9.92 µM | [9] 10 µM | [15] 10.8 µM | [16] 18.3 µM | [17] 2.83 µM | [10] 27.3 µM | [11] 9.16 µM
inactive: [1]

CCOCn1c(-c2ccc(Cl)cc2)c(C#N)c(Br)c1C(F)(F)F
active: [12] 18.9 µM | [18] 9.2 µM | [19] 15.1 µM | [13] 58 µM | [14] 18.6 µM | [15] 10.5 µM | [16] 13.5 µM | [17] 12.1 µM

O=C(CCl)NCO
inactive: [1] | [2] | [3] | [4] | [5] | [6] | [7] | [8] | [9] | [10] | [11]

CNC(=O)CSP(=O)(OC)OC
inactive: [12] | [20] | [19] | [13] | [14] | [15] | [16]
